This is an account of results in ChEMBL document CHEMBL4513216, “Probing the Open Global Health Chemical Diversity Library for Multistage-Active Starting Points for Next-Generation Antimalarials” (ACS Infect Dis, 2020).

The whole screen tested about 65,000 compounds, of which about 2,100 (3.2%) showed an effect of 50% or more. The median lay at about -52%. The full list was thinned out, with strong results kept by preference.

In this assay the test system is Plasmodium falciparum. Kind of assay: Screen against P. falciparum Asexual Blood Stage (ABS), at 5uM. Format: functional, Dd2. The following applies: tested at 5 uM.
As to `O=C(c1nc(=O)[nH]c2ccccc12)N1CCCC2(CCNC2)C1` (stereo not drawn), the INHIBITION is on record as -74.6%.
As to `CCN1CCC2(COCc3cnc(NCC4CC4)nc32)C1` (stereo not drawn), the INHIBITION worked out at 1.43%.
Under `CC(N)C(=O)N1CCC(Oc2cccc(C(F)(F)F)c2)CC1` (stereo not drawn) stands 76.6%; under `O=C(Cc1c(F)cccc1F)N1CCN(CC(=O)N2CCCC2)CC1`, -130%; under `Cc1cnccc1CN1CC[C@H](Oc2cccc(F)c2)[C@@](C)(O)C1`, 80.2%.
As for `Cc1cccnc1CN1CC[C@H](Oc2cccc(F)c2)[C@@](C)(O)C1`, the INHIBITION is 75%.
Consider `Cc1ccc(OCc2occc2C(=O)N2CCCCC(N)C2)cc1` (stereo not drawn), for which the INHIBITION is 77.5%.
With `O=C1CC2(CCN(Cc3ccncc3)C2)CN1c1cccc(F)c1` (stereo not drawn) the figure was -17.3%.
On to `c1ccc(NC[C@@H]2CCC[C@@H]3CN(Cc4nccs4)C[C@@H]32)nc1`, for which the INHIBITION was 57.1%.
On to `C[C@H]1C[C@@H]2CCN(CC3CCOCC3)C[C@H]2O1`, for which the INHIBITION is reported as -49.5%.
With `CCN(C)S(=O)(=O)NCC1CCCN(Cc2ccccc2F)C1` (stereo not drawn), the INHIBITION is given as 74.5%.
On to `CCOC(=O)[C@@H]1[C@@H](c2ccccc2)CN2CCN(C(=O)C3CC3)C[C@H]12`, for which the INHIBITION is given as -91.7%.
On to `CC(C)N(C)Cc1cncc2c1CCN(Cc1cccs1)C2`, for which the INHIBITION stood at 1.43%.
Consider `Cc1cc(NC(=O)NC2CCN(C(C)C)CC2)c2ncccc2c1`, for which the INHIBITION was 79.7%.
On to `CCN1CCCC12CCN(Cc1cccnc1OC)CC2`, for which the INHIBITION is recorded as -69.1%.
Consider `O=C1NCC[C@]12CN(Cc1ccncc1)C[C@H]2c1ccccc1`, for which the INHIBITION is -70.3%.
With `c1ccc(NC[C@@H]2CCC[C@@H]3CN(Cc4cc[nH]n4)C[C@@H]32)nc1`, the INHIBITION is -29.8%.
With `O=C1N(c2cncnc2)CCC12CCCN(Cc1cccnc1)C2` (stereo not drawn), the INHIBITION is -88.1%.
As to `CCn1ccnc1CN1CCCN(C(=O)Cc2ccccc2C)CC1`, the INHIBITION is on record as -41.3%.
On to `Fc1cnc(N2CCCC3(CCN(Cc4ccoc4)C3)C2)nc1` (stereo not drawn), for which the INHIBITION was 73.7%.
With `Fc1ccccc1C1(CNC2CCOC3(CCOCC3)C2)CCCC1` (stereo not drawn) the figure was 76.3%; with `CN(C[C@H]1CN2CC[C@H]1C[C@@H]2CNC(=O)c1ccco1)c1ccccc1`, 71.2%.
Regarding `Cc1nc(COC[C@@H]2CC[C@H]3NCC[C@H]3O2)cs1`, the INHIBITION is -46.5%.
On to `Cn1nc(CN2CCCCC(N)C2)c2c(Cl)cccc21` (stereo not drawn), for which the INHIBITION is reported as 66.2%.
Take `c1ccc(CN2C[C@@H]3COC[C@]3(COCc3ccncc3)C2)nc1`: the INHIBITION is -47.9%.
Turning to `Cc1cc(CN2CCC(C3CCN(CCc4ccccc4)CC3)C2)[nH]n1` (stereo not drawn), the INHIBITION was 93.5%.
For the compound `Cc1ccc(N2C[C@@H]3CN(Cc4ccoc4)CCO[C@@H]3C2)nn1`, the INHIBITION is -14.1%.
Turning to `CCc1ncc(CN2CCC3(CCCN(CC4CCC4)C3)C2)cn1` (stereo not drawn), the INHIBITION is on record as 8.28%.
Regarding `CN(C)CCN(C(=O)Cc1ccc2c(c1)OCCO2)C1CCN(C)CC1`, the INHIBITION is -48.3%.
As for `CCOc1ccc(Br)cc1C1CCCN1` (stereo not drawn), the INHIBITION amounted to 72.9%.
On to `O=C1CO[C@H]2CN(C3CCOCC3)C[C@H]2N1Cc1ccccn1`, for which the INHIBITION is given as -104%.
Regarding `COCCc1ncc(CN2CCCC(C(=O)c3ccccc3)C2)cn1` (stereo not drawn), the INHIBITION was -145%.
Consider `Cc1cc(N2CCC(O)(CN(C)C)C2)c2cc3c(cc2n1)OCO3` (stereo not drawn), for which the INHIBITION is 89.9%.
For the compound `O=C1CCCN1CCN1CC=C(c2cnn(C3CCS(=O)(=O)C3)c2)CC1` (stereo not drawn), the INHIBITION is listed as -88.6%.
With `O=C([C@H]1C[C@H]2OCC[C@H]2N(Cc2ccncc2)C1)N1CCCCO1` the figure was -62.9%; with `Cc1cnn(CC2CCCN2Cc2nc(C)c3ccccc3n2)c1` (stereo not drawn), 78%.
On to `CN1CCN(Cc2ccncc2)Cc2cccnc21`, for which the INHIBITION is on record as -190%.
In the case of `COCC1CC2(CCN(Cc3ccccn3)CC2)CN1C(C)C` (stereo not drawn), the INHIBITION is recorded as 9.58%.
For `CC[C@@H]1N(Cc2ccccn2)CCC[C@]12CCC(=O)N2CCOC`, the INHIBITION was -116%.
Take `CCN1CCN(c2cncc(Cl)n2)CC1`: the INHIBITION is listed as -13.6%.
Regarding `Cc1cccnc1CC(C)N(C)Cc1cccs1` (stereo not drawn), the INHIBITION is given as 81.7%.
Under `Cc1nc(=O)c(CC(=O)N2C[C@H]3CC[C@@H](C2)N(CC2CCC2)C3)c(C)[nH]1` stands -89.5%.
As to `CC(C)CCN1C[C@@H]2OCCN(c3ncc(F)cn3)[C@@H]2C1`, the INHIBITION is listed as -2.26%.
Regarding `CCN1CC(=O)NCC12CCN(C(=O)c1ccno1)C2` (stereo not drawn), the INHIBITION is -7.44%.
For the compound `COCCNC(=O)[C@@]12CCO[C@@H]1CCN(Cc1cc(C)on1)C2`, the INHIBITION was determined as -32%.
Turning to `Cn1ccnc1NC[C@@H]1CCC[C@@H]2CN(Cc3cccnc3)C[C@@H]21`, the INHIBITION is on record as -26.3%.
Turning to `Cc1c(CN2CCCC(C(=O)c3ccccc3)C2)cc(C#N)n1C` (stereo not drawn), the INHIBITION was 44.6%.
For the compound `COCCn1c(C(=O)NCc2n[nH]c(C)n2)cc2ccccc21`, the INHIBITION is reported as -74.2%.
`COCCN1CCc2c(cnc(-c3ccoc3)c2C(=O)O)C1`: the INHIBITION is recorded as -47.6%.
With `O=C(c1ccccc1)C1CCN(Cc2cc3c(cc2O)CCC3)CC1` the figure was 90.1%; with `Cc1c(C2N3CC4(C)CN2CC(C)(C3)C4=O)[nH]c(=O)[nH]c1=O` (stereo not drawn), -53.4%; with `Cc1nc(CC(=O)N2CCN(CCOc3ccccc3)CC2)cs1`, -22.5%.
Under `CS(=O)(=O)N1CCO[C@@H]2CN(Cc3ccncc3)C[C@@H]2C1` stands -25.9%.
Regarding `c1ccc(CO[C@H]2CC[C@H]3[C@H]2OCCN3Cc2nccs2)nc1`, the INHIBITION came to -8.49%.
As to `c1cc2c(cc1C1(CNC3=NCCN3)CCCC1)OCCO2`, the INHIBITION was 81.1%.
For `Cc1ccccc1CC(=O)N1CCN(C2CCOC2=O)CC1` (stereo not drawn), the INHIBITION is -126%.
`COc1cc2nc(NCc3scnc3C)nc(N)c2cc1OC`: the INHIBITION was 89.8%.
On to `Cc1cnn(CCCNCc2csc(COc3ccccc3)n2)c1`, for which the INHIBITION is given as 70.9%.
As to `Cc1ncc2c(n1)CCCC2NC(=O)c1cnn(Cc2ccccc2)c1` (stereo not drawn), the INHIBITION is -115%.
With `c1ccc(CO[C@@H]2CO[C@@]3(CCN(Cc4ccccn4)C3)C2)nc1` the figure was -34.3%.
On to `O=C1CC2(CCN(Cc3cccnc3)C2)CN1c1cccc(F)c1` (stereo not drawn), for which the INHIBITION is recorded as -34.7%.
For `Cc1cccc(CN2CCCC23CCNC3)n1` (stereo not drawn), the INHIBITION is listed as 15.6%.
For `CSCC(=O)NS(=O)(=O)c1ccc(C#N)c(C(F)(F)F)c1`, the INHIBITION is -52.2%.
Under `Cc1ccc(-c2noc(CC[C@@H]3CCCN4CCCC[C@H]34)n2)nn1` stands -74.3%.
For the compound `Clc1cccc(N[C@H]2CCCN[C@H]2Cc2ccccc2)c1`, the INHIBITION was 92.8%.
Under `N#Cc1cccc(C(=O)NS(=O)(=O)c2ccc(C#N)c(Cl)c2)c1` stands -49.2%.
Regarding `CC1CN(CCc2ccncc2)CCO1` (stereo not drawn), the INHIBITION is on record as -107%.
As to `Cc1n[nH]c2c1C(c1ccc(O)cc1)SCC(=O)N2` (stereo not drawn), the INHIBITION is listed as -12.2%.
